Screening results from PubChem.
NOD2-RIPK2 inh: inhibitors of human NOD2-RIPK2 interaction; CHO BLA complementation NOD2-RIPK2, CCF4 ratio; inhibition, % at 4.98 µM; O43353; hit rate 0.38% among 360,000; in the data active = inhibition above about 21%;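 also: 0% = vehicle only and 100% = reference blocker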
Target sequence (O43353 whole entry, looked up): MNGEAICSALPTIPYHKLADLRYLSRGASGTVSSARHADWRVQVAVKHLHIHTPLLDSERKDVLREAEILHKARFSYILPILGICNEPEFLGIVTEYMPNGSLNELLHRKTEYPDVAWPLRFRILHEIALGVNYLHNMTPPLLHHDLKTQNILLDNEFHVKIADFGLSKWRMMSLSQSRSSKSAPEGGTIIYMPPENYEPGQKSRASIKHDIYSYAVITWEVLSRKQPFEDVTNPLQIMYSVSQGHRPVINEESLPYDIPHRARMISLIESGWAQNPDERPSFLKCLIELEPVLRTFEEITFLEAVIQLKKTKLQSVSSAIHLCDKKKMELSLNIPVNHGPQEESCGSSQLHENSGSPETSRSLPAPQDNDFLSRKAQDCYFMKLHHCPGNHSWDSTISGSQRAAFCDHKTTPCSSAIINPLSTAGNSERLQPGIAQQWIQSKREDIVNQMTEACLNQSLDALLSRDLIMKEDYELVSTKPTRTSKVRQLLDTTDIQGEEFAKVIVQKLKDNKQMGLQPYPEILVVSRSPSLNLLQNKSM
TLR4-MyD88 BLA: inhibitors of human TLR4-MyD88 binding; HeLa CL3-4 TLR4/MyD88 BLA complementation, FRET ratio; inhibition, % at 8.4 µM; hit rate 0.18% among 200,000; AID 861; in the data active = inhibition above about 25%;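 also: 0% = vehicle and 100% = reference inhibitor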
Myeloid diff 2: promotes myeloid progenitor differentiation; ER-HoxA9 myeloid progenitors, lysozyme-GFP differentiation, flow cytometry; calls only at 10 µM; hit rate 1% among 360,000;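 active = normalized GFP-positive differentiation at or above the plate's own cutoff, the solvent-only control mean plus 3 SD; inconclusive = no clear call, values can overlap the other calls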;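 also: cells exposed to compound for four days before flow analysis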
TLR9-MyD88 block: blocks human TLR9 binding to MyD88; Q9NR96+Q99836; CHO BLA complementation TLR9-MyD88, CCF4 FRET ratio; inhibition, % at 4.98 µM; hit rate 0.21% among 340,000; AID 504734;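 active = inhibition above the mean over all tested compounds plus 3 SD, cut at about 21% in these data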;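 also: 0% = DMSO only wells and 100% = clavulanate BLA inhibitor control wells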
Myeloid diff CP1: promotes myeloid progenitor differentiation; hit rate 2% among 2,300; ER-HoxA9 myeloid progenitors, GFP/Mac1 double-positive flow; shares compounds with Myeloid diff 2; calls only; AID 651706;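 active = share of green or green-and-red cells above 9 and 9% in run 1 or 4 and 3% in run 2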
GFP autofluor: flagged as fluorescent in myeloid differentiation counter-screen; ER-HoxA9 myeloid progenitors, no estrogen, GFP autofluorescence flow cytometry; vehicle wells 0%, positive control 100%; fluorescence response, % (concentration not given with the values); hit rate 7.4% among 2,300; AID 651707; shares compounds with Myeloid diff 2;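 active = over 5% cells positive for green fluorescent reporter, or over 2% positive for both it and APC stain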;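 also: range taken on the double positive population between DMSO and positive control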
NOD2 RIPK2 conf: NOD2-RIPK2 interaction inhibition confirmed. shares compounds with NOD2-RIPK2 inh. inhibition, % at 4.98 µM. CHO cells, NOD2-RIPK2 BLA complementation, CCF4 FRET. hit rate 70% among 1,200;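 active = mean inhibition across replicates above a set limit taken from the earlier primary screen, cut at about 21% in these data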;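 also: 0% = DMSO-only wells and the high end = clavulanate BLA-blocked wells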
NOD2 BLA counter: counter-screen for NOD2-RIPK2 interaction inhibitors: BLA reporter; shares compounds with NOD2-RIPK2 inh; CHO BLA reporter, CCF4 FRET ratio, counterscreen; inhibition, % at 4.98 µM; hit rate 57% among 1,200; AID 624371;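 active = mean inhibition above the low-control mean inhibition plus three low-control SD, cut at about 11% in these data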;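 also: 0% = DMSO only wells and 100% = clavulanate high control wells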
The depositor's hits bear a star; i = inactive; ? = inconclusive; . = no result shown; + = active, no number. This is a sample that favours compounds with a hit; in the whole collection about 1.5% have one here.

SMILES | NOD2-RIPK2 inh | TLR4-MyD88 BLA | Myeloid diff 2 | TLR9-MyD88 block | NOD2 RIPK2 conf | NOD2 BLA counter | others
COc1cccc(C(c2nnnn2C2CCCCC2)N2CCC3(CC2)C(=O)NCN3c2ccccc2)c1OC (stereo not given) | 2 | . | i | . | . | .
O=C(O)CCC(=O)NCCC1=c2ccccc2=N/C1=C\c1c(O)n(Cc2ccc(F)cc2)c(=S)[nH]c1=O | -5 | . | + | -6 | . | .
CC1(C)C(c2ccccc2)=NC(c2cccnc2)N1O (stereo not given) | -4 | 3 | + | 4 | . | . | Myeloid diff CP1=i;GFP autofluor=0
CCOC(=O)[C@]12Cc3ccc(C)cc3[C@H]1N(C1CCCCC1)C(=O)c1ccccc12 | 52* | . | ? | . | 54* | 1
CCc1ccc(N2C(=O)NC(=O)C(CCc3ccncc3)(CCc3ccncc3)C2=O)cc1 | 1 | -5 | i | 1 | . | .
CC1=CC(C)CC(C)OC(=O)CC(c2ccc(O)cc2)NC(=O)C(Cc2c(Br)[nH]c3ccccc23)N(C)C(=O)C(C)NC(=O)C(C)C1 (stereo not given) | 2 | . | . | -1 | . | .
Cc1nc2cc(OC(=O)N(C)Cc3cccc(-c4ccncc4)c3)ccc2s1 | -8 | . | i | . | . | .
CCOC(=O)[C@]12Cc3ccc(C)cc3[C@H]1N(C1CCCCC1)C(=O)c1cc(OC)ccc12 | 58* | . | ? | . | 63* | 1
C[C@]12CC[C@@H](O)CC1=CCC1C2CC[C@@]2(C)C1C[C@@H](F)[C@H]2O (stereo not given in full) | -3 | . | i | -15 | . | .
COC(=O)C1=C(C(=O)OC)SC2(S1)C(C(=O)OC)=C(C(=O)OC)Sc1c2ssc1=O | 75* | . | ? | 2 | 76* | 4
CC1CC(C)(O)CC(C(O)CC2CC(=O)NC(=O)C2)C1=O (stereo not given) | 21* | . | . | -9 | 25* | -4
COc1ccc(-n2nnnc2C(CCSC)N2CCC3(CC2)C(=O)NCN3c2ccccc2)cc1 (stereo not given) | -8 | . | i | . | . | .
COC(=O)C1=C(c2cccc(C#N)c2)C[C@@H]2CC[C@H]1N2C(=O)NC1CCCCC1 | 3 | . | + | -3 | . | . | Myeloid diff CP1=i;GFP autofluor=0
CO[C@H]1C=CCCC=CC(=O)O[C@H]([C@H](C)C(=O)CCCC2CC(=O)NC(=O)C2)C(C)=C[C@@H](C)[C@@H]1O | -8 | . | i | . | . | .
Cc1ccc2c(c1)N(CCC(=O)N1CCC3(CC1)OCCO3)C(=O)CO2 | 2 | -12 | + | -3 | . | .
CCOC(=O)[C@]12Cc3ccccc3[C@H]1N(C(C)C)C(=O)c1ccccc12 | -6 | . | i | . | . | .
CCOC(=O)[C@]12Cc3cc(N(C)C)ccc3[C@H]1N(Cc1ccccc1)C(=O)c1ccccc12 | 23* | . | i | 8 | 3 | 3
CC(=O)OC1CC2OC3C=C(C)CCC3(C)C1(C)C21CO1 (stereo not given) | 25* | . | i | . | 27* | 0
O=C(NP(=O)(N1CC1)N1CC1)c1cc(I)ccc1I | -16 | . | . | 8 | . | .
CC1([N+](=O)[O-])COP(=O)(Nc2ccc(Cl)cc2)OC1 (stereo not given) | -13 | . | i | -5 | . | .
CCOC(=O)[C@]12Cc3cc(Cl)ccc3[C@H]1N(Cc1ccccc1)C(=O)c1ccccc12 | -7 | . | i | -3 | . | .
COc1cc(/C=C/[N+](=O)[O-])ccc1OC(=O)c1cccnc1 | 22* | . | . | -1 | 86* | 6
COC(=O)C(O)(c1ccc(N=Cc2ccccc2O)c(C)c1)C(F)(F)F (stereo not given) | -5 | -3 | i | -2 | . | .
Cc1ccc([C@@H]2C[C@H]3[C@@H](CN2S(=O)(=O)c2ccc(Cl)cc2)C(=O)C[C@@H](c2ccccc2F)N3S(=O)(=O)c2ccc(C)cc2)cc1 | 6 | . | i | -2 | . | .
Cc1nc2ccccn2c1P(=S)(c1ccccc1)c1ccccc1 | 7 | . | i | . | . | .
SMILES | NOD2-RIPK2 inh | TLR4-MyD88 BLA | Myeloid diff 2 | TLR9-MyD88 block | NOD2 RIPK2 conf | NOD2 BLA counter | others
CC1(CCCc2ccc(N(CCCl)CCCl)cc2)NC(=O)NC1=O (stereo not given) | -2 | . | . | 3 | . | .
CC(C)(OOC1(c2ccccc2)NC(=O)c2ccccc21)c1ccccc1 (stereo not given) | -9 | . | i | . | . | .
COC1CC2C=C(C)C=CC=CC(=O)NC(c3ccccc3)CC=CCCC(O)CC(=O)C2=C1O (stereo not given) | 67* | . | . | . | 102* | 79*
O=C(O)Cn1cc(C=C2C(=O)NC(=O)NC2=O)c2ccccc21 | -7 | . | i | 6 | . | .
Cc1ccsc1/C=C1\C(=O)NC(=S)N(C)C1=O | 3 | . | i | -2 | . | .
O=c1[nH]c(O)c(/C=C2/C=CC(c3cc(Cl)ccc3Cl)=N2)c(=O)[nH]1 | -7 | . | + | 2 | . | .
CCOC(=O)[C@]12Cc3cc(C)ccc3[C@H]1N(C1CCCCC1)C(=O)c1ccccc12 | 56* | . | ? | . | 66* | 0
COC(=O)C1=C(c2cc3ccccc3s2)C[C@@H]2CC[C@H]1N2C(=O)NC1CCCCC1 | -7 | . | i | -2 | . | . | Myeloid diff CP1=+;GFP autofluor=0
C[N+]1=C(/C=C/Nc2ccccc2)C(C)(C)c2ccccc21 | -1 | -10 | + | 6 | . | .
CCOC(=O)[C@]12Cc3cc(Cl)ccc3[C@H]1N(C)C(=O)c1cc(OC)ccc12 | 1 | . | + | . | . | .
O=C(O)Cn1cc(/C=C2\C(=O)NC(=O)N(c3ccc(Cl)cc3)C2=O)c2ccccc21 | -5 | . | i | 4 | . | .
COc1ccc2c(c1OC)CN1CCc3cc4c(cc3[C@H]1C2)OCO4 | 4 | . | i | 4 | . | .
O=C1NCN(c2ccccc2)C12CCN(C(c1cccc3ccccc13)c1nnnn1C1CCCC1)CC2 (stereo not given) | 9 | . | i | . | . | .
CC1=CC2OC3CC4OC(=O)C=CC=CC(C(C)O)OCC(O)C5(C)OC5C(=O)OCC2(CC1O)C4(C)C31CO1 (stereo not given) | 29* | . | . | 0 | 17 | -5
CN(Cc1cccc(-c2ccncc2)c1)C(=O)Oc1ccccc1Cc1ccccc1 | 1 | . | i | . | . | .
CCOC(=O)[C@]12Cc3cc(Cl)ccc3[C@H]1N(C1CCCCC1)C(=O)c1cc(OC)ccc12 | 70* | . | i | . | 66* | 7
CN(C)CC(C(=O)Cc1ccccc1)c1ccccc1 (stereo not given) | 57* | . | ? | -19 | 11 | -6
CCOC(=O)[C@]12Cc3c(cc(OC)c(OC)c3OC)[C@H]1N(C1CCCCC1)C(=O)c1ccccc12 | 28* | . | . | . | 71* | 2
CC1=CC2OC3CC4OC(=O)C=CC=CC(=O)OCCC(C)C(O)C(=O)OCC2(CC1)C4(C)C31CO1 (stereo not given) | 23* | . | . | 5 | 17 | -4
